Laboratory results as given in PubChem BioAssay (EPA / NIEHS).
Records with an inconclusive call do not appear. The source made the active and inactive calls. Rule for the calls, unless noted: active = hit-call score of the fitted dose curve at least 0.9, where 1 is the maximum; inconclusive = response in the unintended direction; inactive = score below 0.9.

What was measured:
[1] = TOX21_p53_BLA_p2_viability: Viability Assessment in the Tox21 HCT-116 p53 Agonism Beta-lactamase Assay, Phase 2 (AID 2283591);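 note: compound exposure lasted 16 h at 37 °C; actives lower the ATP signal meaning cytotoxicity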
Summary of the method: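 HCT-116 p53-bla cells (4000/well) rested 5 h at 37C, then received compounds in DMSO (217-fold dilution) for 16 h at 37C, 5% CO2. After the CCF4 read, CellTiter-Glo was added; ATP luminescence was read after 30 min at room temperature.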

[2] = molecular target: Cellular tumor antigen p53 (Homo sapiens) (UniProt P04637); assay: TOX21_p53_BLA_p2_ratio: Tox21 HCT-116 p53 Agonism Beta-lactamase Assay, Ratio, Phase 2 (AID 2283592)
Cellular tumor antigen p53 (Homo sapiens), sequence (P04637 whole entry, looked up): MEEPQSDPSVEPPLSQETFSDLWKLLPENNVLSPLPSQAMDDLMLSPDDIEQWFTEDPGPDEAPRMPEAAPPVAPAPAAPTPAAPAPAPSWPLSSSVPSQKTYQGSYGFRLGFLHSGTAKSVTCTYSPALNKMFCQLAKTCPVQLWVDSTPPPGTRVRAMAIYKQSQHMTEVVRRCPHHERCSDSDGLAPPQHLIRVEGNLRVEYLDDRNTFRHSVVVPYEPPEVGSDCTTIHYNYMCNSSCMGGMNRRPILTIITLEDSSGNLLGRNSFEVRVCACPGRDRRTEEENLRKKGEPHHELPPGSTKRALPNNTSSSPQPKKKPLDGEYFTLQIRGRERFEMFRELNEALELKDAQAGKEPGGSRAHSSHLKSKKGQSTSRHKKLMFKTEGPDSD
Summary of the method: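 HCT116 cells carrying a p53-responsive beta-lactamase reporter were plated, incubated 5 h at 37C, then dosed with compounds in DMSO (217-fold dilution) for 16 h. CCF4-AM substrate was added for 2 h at room temperature; the 460/530 nm emission ratio gave gain-of-signal activity relative to DMSO.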

[3] = molecular target: Cellular tumor antigen p53 (Homo sapiens) (UniProt P04637); assay: TOX21_p53_BLA_p3_ratio: Tox21 HCT-116 p53 Agonism Beta-lactamase Assay, Ratio, Phase 3 (AID 2283596)
Summary of the method: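 HCT116 p53-bla cells (4000/well) given compound in DMSO (217-fold dilution) after 5 h, incubated 16 h at 37C. CCF4-AM substrate 2 h at room temperature; 460/530 nm emission ratio, gain fitted against DMSO.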

[4] = TOX21_p53_BLA_p4_viability: Viability Assessment in the Tox21 HCT-116 p53 Agonism Beta-lactamase Assay, Phase 4 (AID 2283597);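 note: hits lower the luminescence signal meaning cytotoxicity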
Summary of the method: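 HCT116 p53-bla cells (4000/well) rested 5 h at 37C, then received compounds in DMSO (217-fold dilution) for 16 h at 37C, 5% CO2. CellTiter-Glo was added after the CCF4-AM read, and luminescence was read after 30 min at room temperature.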

[5] = TOX21_p53_BLA_p5_viability: Viability Assessment in the Tox21 HCT-116 p53 Agonism Beta-lactamase Assay, Phase 5 (AID 2283600)
Summary of the method: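 Cells were plated at 4000/well, rested 5 h at 37C, then given compounds in DMSO (217-fold dilution) for 16 h at 37C, 5% CO2. Following the CCF4-AM beta-lactamase read, CellTiter-Glo was added and luminescence was read after 30 min at room temperature.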

[6] = molecular target: Cellular tumor antigen p53 (Homo sapiens) (UniProt P04637); assay: TOX21_p53_BLA_p4_ratio: Tox21 HCT-116 p53 Agonism Beta-lactamase Assay, Ratio, Phase 4 (AID 2283601)
Summary of the method: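 HCT116 cells carrying an inducible beta-lactamase reporter were plated at 4000 cells/well, rested 5 h, then exposed to compounds in DMSO (217-fold dilution) for 16 h at 37C. CCF4-AM substrate was loaded 2 h at room temperature; 460/530 nm emission ratio scored gain-of-signal versus DMSO.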

[7] = CCTE_Harrill_HTTr_Viability_MCF7: CCTE's 6-hour Cell Viability Assessment for the High-Throughput Transcriptomics (HTTr) Platform, in MCF-7 cells cultured in DMEM + 10% fetal bovine serum, Harrill Lab (AID 2284010; active = hit-call score of the fitted dose curve at least 0.9, where 1 is the maximum; inactive = score below 0.9)
Summary of the method: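 Membrane integrity was scored by high-content imaging of propidium iodide dye exclusion after a 6 h exposure across an eight-point dilution series. Data were fitted bidirectionally relative to DMSO as negative control and baseline.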

[8] = CCTE_Harrill_HTTr_Apoptosis_MCF7: CCTE's 6-hour Apoptosis Assessment for the High-Throughput Transcriptomics (HTTr) Platform, in MCF-7 cells cultured in DMEM + 10% fetal bovine serum, Harrill Lab (AID 2284011; active = hit-call score of the fitted dose curve at least 0.9, where 1 is the maximum; inactive = score below 0.9)
Summary of the method: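 MCF-7 cells in DMEM + 10% fetal bovine serum were exposed to chemicals for 6 hours over an eight-point dilution series. Caspase-3/7 activation was imaged by high content imaging with CellEvent Caspase 3/7 Green; bidirectional fitting used DMSO as baseline.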

[9] = molecular target: Cellular tumor antigen p53 (Homo sapiens) (UniProt P04637); assay: TOX21_p53_BLA_p5_ratio: Tox21 HCT-116 p53 Agonism Beta-lactamase Assay, Ratio, Phase 5 (AID 2283599)
Summary of the method: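 HCT-116 cells carrying a p53-inducible beta-lactamase reporter were seeded at 4000 cells/well and dosed after 5 h with compound in DMSO (217-fold dilution). After 16 h at 37C, CCF4-AM substrate was added for 2 h, and the 460/530 nm emission ratio was scored as gain-of-signal versus DMSO.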

Measured: outcome

Oc1cc(O)c2c(c1)O[C@H](c1ccc(O)c(O)c1)[C@H](O)C2
inactive: [1] | [2] | [3] | [4] | [5]

C[C@@H](O)[C@H]1C(=O)N2C(C(=O)O)=C(S[C@@H]3CN[C@H](C(=O)N(C)C)C3)[C@H](C)[C@H]12
not listed: [7] | [8] | [9]
inactive: all other assays above

CCOc1cc(OCC)c(C(C)=O)cc1OCC
inactive: [1] | [2] | [3] | [4] | [5]

CC(CCc1ccccc1)NCC(O)c1ccc(O)c(C(N)=O)c1 (centres undefined)
not listed: [9]
inactive: all other assays above

C[C@@H]1O[C@@H](OC[C@H]2O[C@@H](Oc3c(-c4ccc(OCCO)c(OCCO)c4)oc4cc(OCCO)cc(O)c4c3=O)[C@H](O)[C@@H](O)[C@@H]2O)[C@H](O)[C@H](O)[C@H]1O
inactive: [1] | [2] | [3] | [4] | [6]

OCc1ccccc1O
inactive: [1] | [2] | [3] | [9]

C=C(C)C(=O)OCCC[Si](Cl)(Cl)Cl
not listed: [7] | [8] | [9]
inactive: all other assays above

FC(F)OC(Cl)C(F)(F)F (centres undefined)
not listed: [5] | [7] | [8]
inactive: all other assays above

CCOC(=O)CC(=O)c1cc(F)c(Cl)nc1Cl
not listed: [7] | [8] | [9]
inactive: all other assays above

O=C(O)c1ccc(OCCn2ccnc2)cc1
not listed: [7] | [8] | [9]
inactive: all other assays above

CC1CCc2c(N3CCC(O)CC3)c(F)cc3c(=O)c(C(=O)O)cn1c23 (centres undefined)
inactive: [1] | [2] | [3] | [4] | [6]

CCCCC(=O)O[C@H]1CC[C@H]2[C@@H]3CCc4cc(O)ccc4[C@H]3CC[C@]12C
inactive: [1] | [2] | [3] | [4] | [6]

CC(=O)N[C@H]1[C@H]([C@H](O)[C@H](O)CO)OC(C(=O)O)=C[C@@H]1N=C(N)N
not listed: [7] | [8] | [9]
inactive: all other assays above

CCCCC(=O)O[C@]1(C(=O)CO)[C@H](C)C[C@H]2[C@@H]3CCC4=CC(=O)C=C[C@]4(C)[C@@]3(F)[C@@H](O)C[C@@]21C
not listed: [7] | [8] | [9]
inactive: all other assays above
